DT40 TDP1 CPT: DT40-hTDP1 cell growth loss with CPT | AID 686979 | Potency, µM (titrated, usually from 46.2 µM), inactives show top-dose activity change, negative = growth inhibition, usual class: inhibitors | hit rate 12% among 420,000 | chicken DT40 Tdp1-/-;hTDP1 cells + 20 nM CPT, ATP luminescence, 48 h; further: nearly all actives have a fitted effect of over 55% in size
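Chicken DT40 Tdp1-/- cells stably complemented with human TDP1 were seeded at 400 cells/well in medium containing 20 nM camptothecin, exposed to pin-transferred compounds, and grown at 37 °C for at least 48 hr. Viability was read as ATP luminescence.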
TDP1 cell noCPT: qHTS for Inhibitors of human tyrosyl-DNA phosphodiesterase 1 (TDP1): qHTS in cells in absence of CPT; DT40 Tdp1-/- hTDP1 cells, no CPT, ATP luminescence, 48 h; Potency, µM (doses to about 46.2 µM), for inactives: at the top dose activity change, negative = growth inhibition, usual class: inhibitors; hit rate 15% among 420,000; further: nearly all actives have a fitted effect of over 55% in size
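DT40 Tdp1-/-;hTDP1 cells, no CPT (DMSO vehicle only), 400 cells/well; compounds pin-transferred; ≥48 hr, 37 °C; CellTiter-Glo 30 min RT dark, luminescence read.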
ELG1 DNA repair: ELG1-dependent DNA repair inhibition | HEK293T ELG1-luciferase reporter, luminescence, 16 h; DNA damage induced by 5-fluorouridine | hit rate 2.3% among 330,000 | AID 504467 | Potency, µM (highest dose often 46.1 µM), without a hit: at the top dose activity change, negative = inhibition, hits mostly inhibitors; further: nearly all actives have a fitted effect of over 55% in size
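Reporter activity after DNA damage by 5-fluorouridine is monitored. Compound-treated cells incubate 16 hr at 37 °C, then ONE-Glo is added for 30 min before luminescence reading.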
VP16 counter: inhibits Gal4-VP16 luciferase reporter, ROR gamma counter-screen; Drosophila S2 Gal4-VP16 UAS-luciferase, luminescence, 20 h; Potency, µM (highest dose often 53.6 µM), for the others: at the highest dose activity, negative = inhibition, hits mostly inhibitors; hit rate 3.5% among 310,000;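 further: Gal4-VP16 expression switched on by copper sulfate through the metallothionein promoter; nearly all actives have a fitted effect of over 50% in size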
RORgamma inh: inhibitors of mouse ROR gamma transcriptional activity; P51450; Potency, µM (titrated, usually from 53.6 µM), for the others: at the top dose activity change, negative = inhibition, hits mostly inhibitors; AID 2551; Drosophila S2 Gal4-RORgamma UAS-luciferase reporter, 20 h; hit rate 5.4% among 310,000; further: nearly all actives have a fitted effect of over 60% in size
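In this cell-based reporter format, copper sulfate (700 uM final) drives Gal4–ROR gamma fusion expression from a metallothionein promoter in Drosophila Schneider cells; compounds preincubated 1 hr, reporter read after 20 hr at ambient temperature.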
12-LOX inh: inhibitors of human 12S-lipoxygenase ALOX12; Potency, µM (top dose mostly 108 µM), inactives show at the highest dose activity change, negative = inhibition, hits mostly inhibitors; purified 12hLO, xylenol orange hydroperoxide absorbance; P18054; AID 1671190; hit rate 1.1% among 580,000
Target sequence (P18054 whole entry, looked up): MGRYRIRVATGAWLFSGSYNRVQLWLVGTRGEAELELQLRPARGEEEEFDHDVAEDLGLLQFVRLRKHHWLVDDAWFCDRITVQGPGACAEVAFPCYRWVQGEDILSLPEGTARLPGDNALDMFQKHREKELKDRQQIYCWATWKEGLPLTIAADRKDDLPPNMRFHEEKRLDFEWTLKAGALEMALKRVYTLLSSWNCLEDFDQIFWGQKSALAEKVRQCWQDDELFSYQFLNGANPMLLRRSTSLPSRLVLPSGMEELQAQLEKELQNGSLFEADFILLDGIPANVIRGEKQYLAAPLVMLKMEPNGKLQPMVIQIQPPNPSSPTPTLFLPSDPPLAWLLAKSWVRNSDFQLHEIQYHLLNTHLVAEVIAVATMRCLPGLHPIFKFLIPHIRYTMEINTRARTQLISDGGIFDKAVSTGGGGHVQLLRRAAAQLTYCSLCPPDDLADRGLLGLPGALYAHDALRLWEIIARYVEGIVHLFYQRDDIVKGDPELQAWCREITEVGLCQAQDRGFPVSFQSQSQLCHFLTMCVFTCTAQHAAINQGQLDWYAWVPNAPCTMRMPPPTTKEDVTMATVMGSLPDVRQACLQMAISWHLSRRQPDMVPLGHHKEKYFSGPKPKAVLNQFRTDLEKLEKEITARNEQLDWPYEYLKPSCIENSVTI
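Hydroperoxide product was detected by ferrous iron/xylenol orange as the 573 to 405 nm absorbance ratio. Arachidonic acid at 40 uM (final) was turned over for 30 min at room temperature by 150 nM human 12hLO, pH 7.0 Hepes buffer, after 15 min compound preincubation.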
Numbers without * were called inactive; ? = inconclusive; . = no result given; [ ] = dose if it differs, or a comment. This is a sample that favours compounds with a hit; in the whole collection about 15% have one here. The call rests on the fitted dose curve; in most records, active means well fitted curve in the direction sought with a large enough effect; inconclusive means small, poorly fitted or top-dose-only effect, or another doubt; inactive means no such curve, though single readings can be large; an effect the other way counts as inactive or inconclusive. On the % scale 0 is the no-effect control and ±100 the full control effect; potency means the concentration at half of the fitted maximal effect.

SMILES	DT40 TDP1 CPT	TDP1 cell noCPT	ELG1 DNA repair	VP16 counter	RORgamma inh	12-LOX inh
CC1=NN(C(=O)c2ccc(Cn3nc(C)c([N+](=O)[O-])c3C)cc2)C(O)(C(F)(F)F)C1 (centres undefined)	?	-20%	-16%	11µM*	11µM*	12%
NC(=S)N=Nc1c(O)n(CCCl)c2ccc(Cl)cc12	?	23µM*	-26%	3.5µM*	0.79µM*	-5%
COc1ccc(-c2nnc3n2CCN(C(=O)Cc2cccc(Cl)c2)C3)cc1	.	.	.	.	.	49%
COc1ccc(OC)c(/C=C/c2ccccc2)c1	-25%	-1%	.	.	.	.
Cc1cccc(NC(=O)NCc2c(C)nn(C)c2C)c1C	.	.	.	.	.	-23%
O=C(Nc1ccc([N+](=O)[O-])cc1)Nc1ccc2c(c1)OCCO2	?	15µM*	?	7%[10 µM]	2%	-2%
CC(C)C1C(=O)N(Cc2cn(CCC3OCCO3)nn2)CCS(=O)(=O)N1Cc1ccc(-c2ccc(Cl)cc2)cc1 (centres undefined)	3.3µM*	4.1µM*	.	.	.	-2%
COC(=O)[C@@]12C[C@@H](CC(=O)NCCC(C)C)C(=O)N(Cc3ccco3)C1=CCC(C)(C)C2	?	?	.	.	.	-2%
CCC(CC)C(=O)Nc1cc(C)ccc1C	.	.	.	.	.	69%
Cc1ccc2[nH]c(=O)c(CN(CCCO)Cc3nnnn3Cc3ccccc3)cc2c1	?	11µM*	.	.	.	.
COc1cccc(C2CC(c3ccc(Br)cc3)=NN2C(=O)c2ccncc2)c1OC (centres undefined)	?	?	?	-11%	1%	-4%
Cc1cc(C)nc(-n2nc(C)c(Br)c2Nc2ccc(Br)cc2)n1	?	?	?	0.89µM*	?	-1%
C/C(=N\NC(=O)COc1ccc(C#N)cc1)c1ccccc1OC(F)F	-21%	?	-10%	16µM*	11µM*	-4%
O=C(O)CCCNS(=O)(=O)c1ccc(Cl)c(Cl)c1	.	.	.	.	.	-34%
C[C@@H](NCc1ccc(F)cc1)c1onc(-c2ccc(Cl)cc2)c1C(=O)O	.	.	.	.	.	7%[176 µM]
NNC(=S)NCc1ccc2c(c1)OCO2	?	?	9%	8.9µM*	7.9µM*	-26%
Cc1cc(C(=O)OCC(=O)NC2CCS(=O)(=O)C2)c(C)n1-c1ccccc1 (centres undefined)	?	12µM*	-23%	-26%	?	0%
Cc1ccc(C(=O)Nc2ccc(C(=O)N/N=C/c3ccccn3)cc2)cc1	-30%	?	17%	?	?	15%
CC(C)(C)c1cc(/C=C(\C#N)C(N)=S)cc(C(C)(C)C)c1O	0.56µM*	0.71µM*	.	.	.	?
Cc1ccc(C(=O)N2CCN(CCNC(=O)C(=O)NCc3ccc(Cl)cc3)CC2)cc1	16µM*	?	?	6%	27%	-10%
Cc1cc(C)cc(NC(=O)CSc2nc3sc4c(c3c(=O)[nH]2)CCCC4)c1	-21%	-29%	.	.	.	-27%
O[C@@H]1C[C@H](c2ccc(Cl)cc2)N(Cc2cccs2)C[C@H]1n1cc(C2CC2)nn1	-25%	?	.	.	.	-8%
CC(=O)N(Cc1cc2cccc(C)c2[nH]c1=O)C(C)(C)C	.	.	.	.	.	33%
Cc1ccc(CC(Cc2nc3ccccc3[nH]2)c2nc3ccccc3[nH]2)cc1 (centres undefined)	27µM*	27µM*	.	?	?	.
Cc1ccc2nc(-c3ccc(NC(=O)c4cccc(F)c4)cc3)oc2c1	.	.	.	.	.	-49%
SMILES	DT40 TDP1 CPT	TDP1 cell noCPT	ELG1 DNA repair	VP16 counter	RORgamma inh	12-LOX inh
CCN1CCOC(=O)C1CC(=O)Nc1ccc(C)c(Cl)c1 (centres undefined)	7.3µM*	5.8µM*	.	.	.	-21%
COc1cc(OC)c(NC(=O)Cn2c(SCc3ccccc3F)nc3cccnc32)cc1Cl	-1%	-4%	.	.	.	-13%
COCCNC(=O)CCc1c(C)nn(-c2ccc(F)cc2)c1Oc1ccccc1F	.	.	.	.	.	10%
COc1ccc(/C=C2\Sc3ccc(C(=O)N4CCN(Cc5ccccc5)CC4)cc3N(C)C2=O)cc1OC	5.2µM*	3.3µM*	23µM*	-8%	38%	-1%
Cc1cc(C)c(C(=O)/C=C/c2ccc(C(C)C)cc2)c(=O)[nH]1	23µM*	16µM*	21µM*	32µM*	?	-17%
O=C(c1ccccc1OCC1CCCNC1)N1CCCCC1 (centres undefined)	.	.	.	.	.	17%
Cc1cc(NC(=O)NCCNc2ccc(C#N)cn2)n(-c2ccccc2)n1	.	.	.	.	.	24%
O=C1ON=C(c2ccccc2)/C1=C/c1ccc(OS(=O)(=O)c2ccccc2)cc1	-27%	?	16%	3%	-10%	18µM*
CCCS(=O)(=O)c1c(S(=O)(=O)CCC)c2cc(C(C)(C)C)ccn2c1C(=O)c1ccc(C)cc1	23µM*	15µM*	.	.	.	0%
CCc1nnc(NC(=O)c2cc([N+](=O)[O-])ccc2N2CCOCC2)s1	21%	3%	14%	.	.	-13%
Cc1ccc(S(=O)(=O)Cc2ccc(C(=O)N3CCN(c4cccc(C)c4C)CC3)o2)cc1	1.8µM*	2.6µM*	?	3%	14%	2%[57.4 µM]
C[C@@H](NC(=O)C1=C[C@@H](NC(=O)CC(C)(C)C)[C@@H](O)[C@H](O)C1)C(N)=O	.	.	.	.	.	1%[176 µM]
COc1cc(/C=N/NC(=S)NC(C)C)ccc1OCC(=O)Nc1c(C)cc(C)cc1C	7.3µM*	7.3µM*	?	0.5µM*	0.71µM*	-27%
CCN(CC)c1ccc(N=C2C(=O)Nc3ccccc32)cc1	6.5µM*	5.8µM*	16µM*	0%	-18%	7%
O=S(=O)(c1ccc(Br)cc1)N1CCN(c2ccccc2)CC1	13%	-2%	-18%	-10%	4%	27%
O=C(NC(=S)N1CCCCC1)c1csc([N+](=O)[O-])c1	-10%	?	-12%	1.1µM*	0.35µM*	-63%
CCN1C(=O)/C(=C/C=C2\C=CN(CC)c3ccccc32)SC1=S	16µM*	16µM*	?	-6%	14%	?
COc1ccc(CNC(=O)Cc2csc3nc(-c4ccc(F)cc4)cn23)cc1	21µM*	?	.	.	.	-25%
COc1ccc(OC)c(NC(=O)c2c(-n3cnnn3)sc(C)c2C)c1	.	.	.	.	.	19%
COc1ccc(CC(=O)Nc2ccc(-c3cn4cccc(C)c4n3)cc2)cc1OC	?	23µM*	?	-1%	25%	0%
COc1ccc(-n2cc(CNCC3CC(=O)N(C4CC4)C3)c(-c3ccccc3Cl)n2)cc1 (centres undefined)	16µM*	23µM*	-2%	?	?	-16%
